Assay results published in PubChem BioAssay (NCI).
This is part of a sample that, as a whole, favours compounds with a hit. Of some 79,000 tested, about 15% had one in any assay. Unmarked numbers belong to inactive results. Calls of active or inactive are those of the source. Cut-off read from the data, not from the text of the source: active = growth inhibition above about 70%; inactive = the rest.

Test: NCI Yeast Anticancer Drug Screen. Data for the bub3 strain (AID 167)
Settings: S. cerevisiae bub3 mutant strain, hits give high values
Protocol: Growth inhibition of yeast strains with defined genetic alterations is measured as a screen for potential anti-cancer activity. Selected strains with alterations in DNA damage repair or cell cycle control were exposed to compounds and growth inhibition was measured relative to vehicle treated controls. The strain used in this assay is bub3

[1] = at 5.0 µM (retest, dose inferred, filed as 0.5)
[2] = at 50.0 µM (retest, dose inferred, filed as 5.0)

SMILES	growth inhibition [1]	growth inhibition [2]	growth inhibition (at 50.0 µM)
CN(C)c1ccc(C(=O)C2CCCC(C)(C)C2)cc1 (configuration not stated)	57%	47%	86.9% (active)
CC(=O)Nc1nnc(-c2coc3ccccc3c2=O)s1	4%	1%	15.4%
CCC(Sc1ccccc1[N+](=O)[O-])[N+](=O)[O-] (configuration not stated)	0%	-11%	97.1% (active)
CCOC(=O)c1ccc(NC(=O)CCl)cc1	0%	95% (active)	40%
CCN(CC)C(=S)N/N=C(/c1ccccc1)c1ccccn1	95% (active)	96% (active)	85.2% (active)
Clc1ccc2c(Cl)c3c(nc2c1)CCCC3	3%	98% (active)	99.5% (active)
COC1/C=C\OC2(C)Oc3c(C)c(O)c4c(c3C2=O)C2=NC(C)(C)N(c3ccccc3)C2=C(NC(=O)/C(C)=C\C=C\C(C)C(O)C(C)C(O)C(C)C(OC(C)=O)C1C)C4=O (configuration not stated)	-7%	69%	27.9%
CN(C(=O)c1cccs1)C(=S)N1CCN(c2ccccc2)CC1	-14%	83% (active)	61.3%
Cn1c(=O)c2c3oc(=O)cc(O)c3c(=O)n3c4ccccc4n(c1=O)c23	31%	75% (active)	42.3%
COc1ccc2cc(CNCCCCCCCCNCc3ccc4cc(OC)ccc4c3)ccc2c1	9%	100% (active)	93.7% (active)
N#CC(CC(=O)O)C(c1cccc2ccccc12)c1cccc2ccccc12 (configuration not stated)	17%	99% (active)	98.5% (active)
Nc1ncnc2c1c(-c1ccccc1)cn2-c1ccccc1	29%	81% (active)	95.8% (active)
OC(c1ccccc1)(c1ccccc1)c1ccc[cH-]1.OC(c1ccccc1)(c1ccccc1)c1ccc[cH-]1.[Fe+2]	3%	-1%	70.4% (active)
CCN1CCC(O)(/C=C/c2cccc(C)c2)C(C(=O)/C=C/c2cccc(C)c2)C1 (configuration not stated)	95% (active)	96% (active)	88.2% (active)
